Entries with a potency or affinity are not part of this list. The source made the active and inactive calls.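 How the source made its calls: active means a dose-response curve fit returns a half-maximal inhibitory concentration, extrapolated values included; inactive means the fit returns no such concentration.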
molecular target: HMG-CoA reductase [Enterococcus faecalis] (UniProt Q9FD70); experiment: class II HMG-CoA reductase inhibition potency – biochemical, Enterococcus faecalis, confirmation (AID 1233); details: purified E. faecalis HMGR, NADPH absorbance 340 nm kinetics; series mostly up to 100 µM

Row | SMILES | outcome
1 | CNC(=S)N/N=C(\C)c1ccc(N2CCOCC2)cc1 | inactive
2 | O=C(c1ccco1)N1CCCN(Cc2cn[nH]c2-c2ccc(-c3ccccc3)cc2)CC1 | inactive
3 | O=C(NCc1ccccc1Cl)c1cc([N+](=O)[O-])ccc1Cl | inactive
4 | CSc1ccc(C2CC(=O)Nc3nc(SC)[nH]c(=O)c32)cc1 (stereo not drawn) | inactive
5 | CCCn1c(=S)[nH]c2ccccc2c1=O | inactive
6 | CCCCOC(=O)c1nc[nH]c1C(=O)OCCCC | inactive
7 | Cc1cccc(S(=O)(=O)Nc2ccc(-c3cn4ccccc4n3)cc2)c1 | inactive
8 | CCCNC(=O)c1cc2c(C(F)(F)F)nn(C)c2s1 | inactive
9 | CS(=O)(=O)N(CC(N)=O)c1cccc(Br)c1 | inactive
10 | Cc1nn2c(C(F)(F)F)cc(-c3ccc(Cl)cc3)nc2c1C(=O)N1CCOCC1 | inactive
11 | COc1ccc(NC(=O)c2ccc3c(c2)n(C)c(=O)n3C)cc1 | inactive
12 | O=C(Nc1ccccc1)Nc1ccc2ocnc2c1 | inactive
13 | Cc1cc(C)c(S(=O)(=O)c2ccccc2)c(OC(=O)c2c(F)cccc2F)n1 | inactive
14 | CN(C)S(=O)(=O)c1ccc(NC(=O)N2CCOCC2)cc1 | inactive
15 | O=C(/C=C/c1cccs1)c1ccc(NC(=O)c2ccccc2F)cc1 | inactive
16 | CCN1CCCC1CNCC(O)COc1ccc(C(C)(C)C)cc1C (stereo not drawn) | inactive
17 | NC(=O)c1ccc2nc(NC(=O)c3ccc(N)cc3)sc2c1 | inactive
18 | CN(C)S(=O)(=O)c1cccc(C(=O)Nc2ccc(S(=O)(=O)N3CCCC3)cc2)c1 | inactive
19 | CCOC(=O)C1CCN(C(=O)CN(c2ccc3c(c2)OCCO3)S(C)(=O)=O)CC1 | inactive

Row | SMILES | outcome
20 | CCN(CC)S(=O)(=O)c1ccc(C(=O)Nc2c3c(nn2C(C)(C)C)CS(=O)(=O)C3)cc1 | inactive
21 | Cc1cc(-c2ccccc2)nc(SCC(=O)N2CCCC2)n1 | inactive
22 | O=C(COC(=O)C1CCC(=O)N1)Nc1ccc(Br)cc1 (stereo not drawn) | inactive
23 | Cc1ccc(S(=O)(=O)N2CCCC(C(=O)NCCCN3CCCCC3C)C2)cc1 (stereo not drawn) | inactive
24 | Cc1cc(C(=O)N/N=C2\CCCC(=O)C2)c(C)n1-c1ccccc1 | inactive
25 | Cn1cnnc1Sc1ccc(C(=O)OCC(=O)NC2CC2)cc1[N+](=O)[O-] | inactive
26 | O=C1c2ccccc2NC(c2ccc(Cl)cc2Cl)N1O (stereo not drawn) | inactive
27 | O=C(COC(=O)CSc1cc(Cl)ccc1Cl)Nc1ncc(C(F)(F)F)cc1Cl | inactive
28 | CCOc1cc(N2CCOCC2)c(OCC)cc1NC(=O)CC12CC3CC(CC(C3)C1)C2 | inactive
29 | COc1ccc(CNC(=O)COC(=O)[C@H](Cc2c[nH]c3ccccc23)NC(=O)c2cccs2)cc1 | inactive
30 | COc1ccc(N=C2C(=O)Nc3ccccc32)cc1 | inactive
31 | Fc1ccccc1Cn1cnc(NC(=S)NCCc2ccccc2)n1 | inactive
32 | CN(C=O)CP(=O)(O)CN1CCCCC1 | inactive
33 | Cc1cccc(C(=O)Nc2cc(=O)n(C)c(=O)n2C)c1 | inactive
34 | C=C(C)Cn1c(-c2ccncc2)n[nH]c1=S | inactive
35 | CCCn1c(C(O)c2ccc(OC)cc2)nc2ccccc21 (stereo not drawn) | inactive
36 | COc1ccc2oc(=Nc3ccc(C(=O)O)cc3)c(C(=O)NCc3ccco3)cc2c1 | inactive
37 | Cn1nccc1C(=O)N1CCc2ccccc21 | inactive
38 | CN(C)S(=O)(=O)N1CCN(S(=O)(=O)N2CCOCC2)CC1 | inactive

— PubChem BioAssay AID1233 (SRMLSC, 2008)
